Common to all, as to conditions: mRNA level, 48 h; actives raise or lower the signal
Read-out in assay [1]: Bcl-2 (BAX) gene, BAX (gene 581)
Nature of the assay: LTEA_HepaRG_BAX: Life Technologies and Expression Analysis (LTEA) Assay for Bcl-2 (BAX) gene using HepaRG (AID 2283470). The essentials:
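qRT-PCR read-out of BAX mRNA, normalized to three housekeeping genes, after 48 h chemical exposure of human HepaRG cells in serum-free induction medium; eight-point half-log series, top 100 uM, 0.5% DMSO vehicle; bidirectional fit versus DMSO.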

Read-out in assay [2]: adenosine kinase (ADK) gene, ADK (gene 132)
In words: LTEA_HepaRG_ADK: Life Technologies and Expression Analysis (LTEA) Assay for adenosine kinase (ADK) gene using HepaRG (AID 2283471). The essentials:
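HepaRG (human liver), 48 h chemical exposure, 8-pt half-log series, top 100 uM, 0.5% DMSO vehicle. Readout: ADK mRNA by qRT-PCR vs housekeeping genes; bidirectional curve fit relative to DMSO baseline.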

Read-out in assay [3]: Alpha-fetoprotein (AFP) gene, AFP (gene 174)
In words: LTEA_HepaRG_AFP: Life Technologies and Expression Analysis (LTEA) Assay for Alpha-fetoprotein (AFP) gene using HepaRG (AID 2283472). The essentials: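 qRT-PCR (Fluidigm TaqMan) readout of AFP transcript, normalized to three housekeeping genes, fitted bidirectionally against 0.5% DMSO baseline. HepaRG cells received chemicals for 48 h in serum-free induction medium, top concentration 100 uM, half-log steps.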

Read-out in the next assay: BCL2L11 (gene 10018)
In words: LTEA_HepaRG_BCL2L11: Life Technologies and Expression Analysis (LTEA) Assay for Bcl-2 (BCL2L11) gene using HepaRG (AID 2283473). Summed up:
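Differentiated human HepaRG cells in serum-free induction medium were exposed in duplicate for 48 h to eight concentrations (top 100 uM, half-log steps, 0.5% DMSO). BCL2L11 mRNA was quantified by TaqMan qRT-PCR, normalized to ACTB/GAPDH/POLR2A, bidirectional fit versus DMSO.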

Read-out in assay [4]: Apoptosis regulator Bcl-2 (Homo sapiens) (UniProt P10415)
Nature of the assay: LTEA_HepaRG_BCL2: Life Technologies and Expression Analysis (LTEA) Assay for Bcl-2 gene using HepaRG (AID 2283475). The essentials: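 qRT-PCR read-out (Fluidigm TaqMan) of BCL2 transcript, normalised to three housekeeping genes, after 48 h chemical exposure of HepaRG cells; 8-point half-log series, top 100 uM, 0.5% DMSO vehicle. Gain or loss of signal fitted relative to DMSO baseline.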

Read-out in assay [5]: Bcl-2 (BID) gene, BID (gene 637)
Nature of the assay: LTEA_HepaRG_BID: Life Technologies and Expression Analysis (LTEA) Assay for Bcl-2 (BID) gene using HepaRG (AID 2283476). Summed up:
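HepaRG, 48 h exposure, 8-pt half-log series, top 100 uM, 0.5% DMSO vehicle, duplicates. Readout: BID mRNA by TaqMan qRT-PCR; housekeeping-normalized; bidirectional curve fit vs DMSO baseline.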

Read-out in the next assay: Caspase-3 (Homo sapiens) (UniProt P42574)
Nature of the assay: LTEA_HepaRG_CASP3: Life Technologies and Expression Analysis (LTEA) Assay for cysteine-aspartic acid protease (CASP3) using HepaRG (AID 2283477). The essentials: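 Differentiated human HepaRG cells in serum-free induction medium were exposed 48 h to 8-point half-log concentrations from 100 uM (0.5% DMSO vehicle). CASP3 mRNA was measured by qRT-PCR, normalised to ACTB, GAPDH and POLR2A, with bidirectional fitting against DMSO.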

Read-out in assay [6]: Cytochrome P450 (CYP24A1), CYP24A1 (gene 1591)
Nature of the assay: LTEA_HepaRG_CYP24A1: Life Technologies and Expression Analysis (LTEA) Assay for Cytochrome P450 (CYP24A1) using HepaRG (AID 2283478). The essentials:
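Differentiated HepaRG cells, pre-cultured 48 h, were exposed in duplicate for 48 h in serum-free induction medium to 8 half-log concentrations (top 100 uM, 0.5% DMSO). CYP24A1 mRNA was quantified by TaqMan qRT-PCR, normalized to ACTB/GAPDH/POLR2A, fitted bidirectionally versus DMSO.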

Read-out in assay [7]: Cytochrome P450 (CYP1A2), CYP1A2 (gene 1544)
In words: LTEA_HepaRG_CYP1A2: Life Technologies and Expression Analysis (LTEA) Assay for Cytochrome P450 (CYP1A2) using HepaRG (AID 2283479). The essentials: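 Differentiated human HepaRG cells in serum-free induction medium were exposed in duplicate for 48 h to 8-point half-log concentrations up to 100 uM in 0.5% DMSO. CYP1A2 mRNA measured by qRT-PCR, normalized to ACTB, GAPDH, POLR2A; bidirectional fit vs DMSO.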

Read-out in assay [8]: cysteine-aspartic acid protease (CASP8), CASP8 (gene 841)
In words: LTEA_HepaRG_CASP8: Life Technologies and Expression Analysis (LTEA) Assay for cysteine-aspartic acid protease (CASP8) using HepaRG (AID 2283480). Summed up:
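CASP8 transcript measured by TaqMan qRT-PCR with ACTB/GAPDH/POLR2A normalization, after 48 h chemical exposure of HepaRG cells in serum-free induction medium. Eight concentrations, top 100 uM, half-log steps, 0.5% DMSO vehicle; fits in both directions versus DMSO.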

Read-out in assay [9]: Cytochrome P450 (CYP2B6), CYP2B6 (gene 1555)
In words: LTEA_HepaRG_CYP2B6: Life Technologies and Expression Analysis (LTEA) Assay for Cytochrome P450 (CYP2B6) using HepaRG (AID 2283481). Summed up: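 Differentiated HepaRG cells, serum-free induction medium, exposed 48 h in duplicate to 8-point half-log concentrations from 100 uM in 0.5% DMSO. CYP2B6 mRNA by qRT-PCR, normalized to ACTB, GAPDH, POLR2A; bidirectional fit versus DMSO.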

Read-out in a further assay: CYP2C8 (gene 1558)
Nature of the assay: LTEA_HepaRG_CYP2C8: Life Technologies and Expression Analysis (LTEA) Assay for CYP2C8 using HepaRG (AID 2283483). The essentials:
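CYP2C8 expression measured by TaqMan qRT-PCR and normalized to three housekeeping genes. HepaRG cultures were treated for 48 h with an eight-point half-log series topping at 100 uM, vehicle 0.5% DMSO, duplicates; fitted both directions against DMSO.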

Read-out in a further assay: CYP2C9 (gene 1559)
In words: LTEA_HepaRG_CYP2C9: Life Technologies and Expression Analysis (LTEA) Assay for CYP2C9 using HepaRG (AID 2283484). Summed up: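 CYP2C9 transcript level, quantified by TaqMan qRT-PCR against three housekeeping genes, was fitted bidirectionally relative to 0.5% DMSO. HepaRG cultures were treated 48 h, in duplicate, at eight half-log concentrations topping at 100 uM.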

Read-out in another assay: CYP2E1 (gene 1571)
In words: LTEA_HepaRG_CYP2E1: Life Technologies and Expression Analysis (LTEA) Assay for CYP2E1 using HepaRG (AID 2283485). Summed up: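 CYP2E1 transcript was measured by TaqMan qRT-PCR in human HepaRG cultures after 48 h chemical exposure (top 100 uM, half-log steps, 0.5% DMSO vehicle). Housekeeping-gene normalization; gain or loss fitted relative to DMSO baseline.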

Read-out in assay [10]: DNA damage-inducible transcript 3 (DDIT3), DDIT3 (gene 1649)
Nature of the assay: LTEA_HepaRG_DDIT3: Life Technologies and Expression Analysis (LTEA) Assay for DNA damage-inducible transcript 3 (DDIT3) using HepaRG (AID 2283488). Summed up: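 qRT-PCR readout (Fluidigm TaqMan), housekeeping-normalized to ACTB, GAPDH, POLR2A. HepaRG cells, 48 h exposure, 8-point half-log series from 100 uM in 0.5% DMSO, duplicates. Gain or loss of signal fitted against DMSO baseline.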

Read-out in assay [11]: Pro-epidermal growth factor (Homo sapiens) (UniProt P01133)
In words: LTEA_HepaRG_EGF: Life Technologies and Expression Analysis (LTEA) Assay for Epidermal growth factor (EGF) using HepaRG (AID 2283489). Summed up: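 Differentiated human HepaRG cells, plated 48 h then switched to serum-free induction medium, were exposed for 48 h to test chemicals (8-point half-log series, top 100 uM, 0.5% DMSO). EGF mRNA was quantified by qRT-PCR, normalized to ACTB, GAPDH, POLR2A.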

Read-out in assay [12]: Cytochrome P450 2C19 (Homo sapiens) (UniProt P33261)
Nature of the assay: LTEA_HepaRG_CYP2C19: Life Technologies and Expression Analysis (LTEA) Assay for CYP2C19 using HepaRG (AID 2283482). The essentials: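 Differentiated human HepaRG cells were exposed for 48 h in serum-free induction medium to 8 concentrations (top 100 uM, half-log steps, 0.5% DMSO). CYP2C19 mRNA was measured by qRT-PCR, normalized to ACTB/GAPDH/POLR2A, and fitted bidirectionally against DMSO.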

Read-out in the next assay: CYP4A11 (gene 1579)
Nature of the assay: LTEA_HepaRG_CYP4A11: Life Technologies and Expression Analysis (LTEA) Assay for CYP4A11 using HepaRG (AID 2283486). Summed up: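 Differentiated HepaRG cells, serum-free induction medium, exposed 48 h in duplicate to 8-point half-log series from 100 uM in 0.5% DMSO. CYP4A11 mRNA measured by qRT-PCR, normalized to ACTB, GAPDH, POLR2A; bidirectional fit versus DMSO.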

Molecules are shown by their SMILES. Active and inactive are the calls of the source. How the source made its calls: active means hit-call score of the fitted dose curve at least 0.9, where 1 is the maximum; inactive means score below 0.9.

Results on four compounds are retold here after PubChem BioAssay (EPA / NIEHS).

Sequence of Caspase-3 (Homo sapiens) (P42574 whole entry, looked up): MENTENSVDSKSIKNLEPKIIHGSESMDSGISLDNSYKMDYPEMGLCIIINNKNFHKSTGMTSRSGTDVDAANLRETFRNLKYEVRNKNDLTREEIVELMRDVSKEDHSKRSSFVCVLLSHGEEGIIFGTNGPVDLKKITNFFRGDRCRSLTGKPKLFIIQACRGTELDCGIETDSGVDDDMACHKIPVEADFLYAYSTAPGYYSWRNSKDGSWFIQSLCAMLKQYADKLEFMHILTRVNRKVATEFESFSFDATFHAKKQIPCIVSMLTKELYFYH
Sequence of Apoptosis regulator Bcl-2 (Homo sapiens) (P10415 whole entry, looked up): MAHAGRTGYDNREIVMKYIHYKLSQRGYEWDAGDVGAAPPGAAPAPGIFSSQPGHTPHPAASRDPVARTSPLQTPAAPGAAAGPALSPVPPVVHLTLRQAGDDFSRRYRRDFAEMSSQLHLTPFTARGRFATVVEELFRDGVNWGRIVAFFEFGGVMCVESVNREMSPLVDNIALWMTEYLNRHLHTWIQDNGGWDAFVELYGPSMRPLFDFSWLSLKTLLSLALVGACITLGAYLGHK
Sequence of Cytochrome P450 2C19 (Homo sapiens) (P33261 whole entry, looked up): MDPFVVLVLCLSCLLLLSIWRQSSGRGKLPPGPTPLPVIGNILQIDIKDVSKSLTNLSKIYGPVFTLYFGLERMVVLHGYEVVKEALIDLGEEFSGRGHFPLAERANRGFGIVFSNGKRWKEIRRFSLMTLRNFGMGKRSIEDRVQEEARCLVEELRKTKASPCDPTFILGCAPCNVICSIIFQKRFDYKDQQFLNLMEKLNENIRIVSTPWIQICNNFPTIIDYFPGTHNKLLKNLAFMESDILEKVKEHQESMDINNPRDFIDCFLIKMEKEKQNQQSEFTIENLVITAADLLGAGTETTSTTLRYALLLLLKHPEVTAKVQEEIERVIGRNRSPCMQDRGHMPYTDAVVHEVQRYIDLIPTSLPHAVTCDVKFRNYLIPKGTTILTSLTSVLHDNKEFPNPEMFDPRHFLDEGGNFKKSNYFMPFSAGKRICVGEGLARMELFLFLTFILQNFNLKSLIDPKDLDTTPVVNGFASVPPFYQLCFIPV

`Cc1c(C)c2c(c(C)c1O)CCC(C)(COc1ccc(CC3SC(=O)NC3=O)cc1)O2` (configuration not stated): the AC50 in assay [1] was 29.6 µM (active); in assay [3], 25 µM (active); with BCL2L11 (gene 10018) it was 90.1 µM (active); in [7], 15.8 µM (active); in assay [9], 26.4 µM (active); with CYP2E1 (gene 1571), 25.6 µM (active). The compound was classed as inactive (in assay [2]; in assay [4]; in assay [5]; with Caspase-3 (Homo sapiens); in [6]; in assay [8]). The compound was classed as inactive (with CYP2C8 (gene 1558); in the assay with CYP2C9 (gene 1559); in assay [10]; in [11]).

Take `CN(C)C(=O)NC1(c2ccccc2)CCN(CCC[C@]2(c3ccc(Cl)c(Cl)c3)CCCN(C(=O)c3ccccc3)C2)CC1`: the concentration at half-maximal activity (AC50) in assay [1] was 19.6 µM (active); in [2], 12.5 µM (active); in assay [9], 20 µM (active); in assay [12], 23.6 µM (active); in the assay with CYP2C9 (gene 1559), 19.7 µM (active); with CYP2E1 (gene 1571), 17.7 µM (active). For the same compound, in assay [10], the AC50 was 18.1 µM (active). The compound was called inactive (in assay [3]; with BCL2L11 (gene 10018); in assay [4]; in assay [5]; with Caspase-3 (Homo sapiens); in assay [6]). Moreover, the compound was classed as inactive (in assay [7]; in [8]; in the assay with CYP2C8 (gene 1558); in assay [11]).

For `S=c1[nH]c2ccccc2s1`, the compound was called inactive (in [1]; in assay [2]; in assay [3]; in the assay with BCL2L11 (gene 10018); in assay [4]; in assay [5]). The compound was called inactive (with Caspase-3 (Homo sapiens); in assay [6]; in assay [8]; in assay [9]; in assay [12]; with CYP2C8 (gene 1558)). For the same compound, the compound was called inactive (with CYP2C9 (gene 1559); in the assay with CYP2E1 (gene 1571); in [11]). Besides, the AC50 in assay [7] was 10.7 µM (active).

For the compound `CCCCCCCC(=O)OC`, the call (in assay [1]; in [2]; in [3]; in the assay with BCL2L11 (gene 10018); in assay [4]; in assay [5]) was inactive. Moreover, the outcome (in the assay with Caspase-3 (Homo sapiens); in assay [6]; in assay [7]; in assay [8]; in assay [9]; in assay [12]) was inactive. In addition, the result (in the assay with CYP2C9 (gene 1559); in the assay with CYP2E1 (gene 1571); with CYP4A11 (gene 1579); in [10]; in assay [11]) was inactive. For the same compound, in the assay with CYP2C8 (gene 1558), the AC50 is 12 µM (active).
